Experiment [1] is described as follows: resazurin metabolic signal in HepG2 cells – cell-based, resazurin fluorescence, 24 h, PK04 Diversity Set, profiling panel (AID 1172). Further: test concentration not given here. As to conditions: HepG2 viability, higher = more signal.
The nature of experiment [2]: budding yeast growth changes without added modifier – OD600, strain BY4716, 24 h, basal condition, primary screen (AID 1173). The note with it: S. cerevisiae BY4716 growth, OD600, 24 h; higher = more signal, called active from +8 up or from −8 down.
Experiment [3] is described as follows: viability profiling in MM1S myeloma cells – cell-based, resazurin fluorescence, basal, 24 h, PK04 Diversity Set, profiling panel (AID 1174).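 Further: MM1S multiple myeloma cell line; test concentration not given here.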 As to conditions: higher = more signal, called active from +8 up or from −8 down.
Experiment [4] concerns the target Dihydroorotate dehydrogenase (quinone), mitochondrial (Plasmodium falciparum (isolate 3D7)) (UniProt Q08210). The experiment in a line: inhibition of P. falciparum DHODH – biochemical, C-terminal His tag, absorbance 600 nm, primary screen (AID 1175).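 Further: recombinant parasite enzyme with a five histidine tag at its C terminus; test concentration not given here.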 The note with it: PfDHODH enzyme, DCIP absorbance 600 nm; higher = more signal, called active from +8 up or from −8 down.

Experiment [5] in a line: inhibition of PAO1 biofilm formation – strain PAO1, LB-PBS medium, absorbance 600 nm, primary screen (AID 1176). Further: test concentration not given here. As to conditions: P. aeruginosa PAO1 growth/biofilm, A600, 12 h; higher = more signal.
The nature of experiment [6]: growth modulation of vineyard yeast isolate – strain RM11-1a, OD600, basal, 24 h, primary screen (AID 1177).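 Further: cultures grown under basal conditions with no added stressor; test concentration not given here.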 The note with it: S. cerevisiae RM11-1a growth, OD600, 24 h; higher = more signal, called active from +8 up or from −8 down.
Experiment [7] in a line: growth of efflux-deficient E. coli DRC39 – strain DRC39, OD650, 24 h, E. coli filamentation inducers, primary screen (AID 1178).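 Further: growth measured as culture turbidity by optical density at 650 nm; test concentration not given here.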 As to conditions: E. coli DRC39 acrAB, higher = more signal, called active from +8 up or from −8 down.
Experiment [8] can be described thus: growth of efflux-deficient E. coli DRC39 – strain DRC39, OD650, 48 h, E. coli filamentation inducers, primary screen (AID 1179).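 Further: screen aims at cell division blockers that make cells filament.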 The note with it: E. coli DRC39 delta-acrAB growth, higher = more signal, called active from +8 up or from −8 down.
Experiment [9] can be described thus: viability profiling in RPMI8226 myeloma cells – cell-based, resazurin fluorescence, basal, 24 h, PK04 Diversity Set, profiling panel (AID 1180).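 Further: RPMI8826 multiple myeloma cell line at 5000 cells per well; test concentration not given here.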 The note with it: higher = more signal. On the technique in general: Alamar Blue is a resazurin reagent that responds to reducing activity.
In experiment [10] the target is E3 ubiquitin-protein ligase XIAP (Homo sapiens) (UniProt P98170). The experiment in a line: small molecules binding XIAP protein – biophysical, small-molecule microarray, fluorescence 635 nm, primary screen (AID 1181).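 Further: score merges 667 nm emission and signal to noise over triplicate slides.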 The note with it: higher = more signal.

The structures appear in SMILES notation. Activity calls are given as the source filed them. Unless noted, how the calls were made is not given here.

Chain of E3 ubiquitin-protein ligase XIAP (Homo sapiens) (P98170 whole entry, looked up): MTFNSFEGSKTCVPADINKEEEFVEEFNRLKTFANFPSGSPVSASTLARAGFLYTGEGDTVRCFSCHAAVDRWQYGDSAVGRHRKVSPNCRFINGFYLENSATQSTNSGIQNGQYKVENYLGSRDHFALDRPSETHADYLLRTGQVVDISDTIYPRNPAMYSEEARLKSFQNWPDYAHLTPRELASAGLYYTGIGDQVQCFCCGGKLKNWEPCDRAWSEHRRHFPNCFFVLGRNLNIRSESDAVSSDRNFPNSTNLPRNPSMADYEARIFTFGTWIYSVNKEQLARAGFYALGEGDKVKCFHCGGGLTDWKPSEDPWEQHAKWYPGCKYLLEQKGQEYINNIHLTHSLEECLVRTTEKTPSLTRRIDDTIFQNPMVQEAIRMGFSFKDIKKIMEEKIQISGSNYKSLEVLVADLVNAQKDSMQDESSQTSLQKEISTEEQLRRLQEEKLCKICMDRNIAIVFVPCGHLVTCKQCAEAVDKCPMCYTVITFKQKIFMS
Chain of Dihydroorotate dehydrogenase (quinone), mitochondrial (Plasmodium falciparum (isolate 3D7)) (Q08210 whole entry, looked up): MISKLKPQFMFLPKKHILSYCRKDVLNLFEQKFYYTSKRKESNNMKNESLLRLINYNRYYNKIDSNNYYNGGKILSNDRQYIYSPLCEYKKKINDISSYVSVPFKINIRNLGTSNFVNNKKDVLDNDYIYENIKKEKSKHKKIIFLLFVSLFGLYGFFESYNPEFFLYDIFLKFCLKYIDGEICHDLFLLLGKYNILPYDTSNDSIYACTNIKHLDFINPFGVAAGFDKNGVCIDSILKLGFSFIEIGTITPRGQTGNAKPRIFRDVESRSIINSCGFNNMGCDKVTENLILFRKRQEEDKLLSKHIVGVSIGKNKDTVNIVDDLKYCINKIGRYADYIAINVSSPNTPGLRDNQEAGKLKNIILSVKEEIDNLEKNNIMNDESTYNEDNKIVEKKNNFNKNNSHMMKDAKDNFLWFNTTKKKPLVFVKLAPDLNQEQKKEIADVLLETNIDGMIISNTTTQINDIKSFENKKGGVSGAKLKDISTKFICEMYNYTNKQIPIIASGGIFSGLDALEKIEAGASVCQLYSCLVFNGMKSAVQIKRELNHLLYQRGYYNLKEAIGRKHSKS

`Cc1ccc(S(=O)(=O)N[C@@H]2COC(=O)[C@@H](C)COC(=O)CC=C[C@H]2C)cc1`: the z-score is 0.0896 in experiment [1]; 0.426 (inactive) in [2]; 0.258 (inactive) in experiment [3]; -0.413 (inactive) in experiment [5]; 1.02 (inactive) in experiment [6]; 0.155 (inactive) in [7]. In addition, the z-score was -0.73 (inactive) in experiment [8] and -0.0722 in [9]. Moreover, the composite z-score in [4] was 0.264 (inactive); in [10], 0.214.
In the case of `COc1ccc(O[C@H]2C=C[C@@H](c3ccccc3)O[C@@H]2CON=CC[C@@H]2C=C[C@H](OC(C)=O)[C@@H](COC(C)=O)O2)cc1`, the z-score in experiment [1] is 0.185; in experiment [2], 2.06 (inactive); in experiment [3], -0.0893 (inactive); in experiment [5], 0.405 (inactive); in experiment [6] it was 1.34 (inactive); in experiment [7] it was 0.503 (inactive). Moreover, the values for the z-score in experiment [8] and in [9] were -0.185 (inactive) and -0.604, respectively. Also, the composite z-score in experiment [4] was 0.0159 (inactive); in experiment [10], 0.0391.
Consider `CCOC(=O)[C@H](CC(C)C)NC(=O)CCC1CC(OC(=O)NCc2ccc3c(c2)OCO3)CC2(CCCC(COC(=O)NCC(c3ccccc3)c3ccccc3)O2)O1` (stereo not given in full), for which the z-score in experiment [1] was 0.842; in experiment [2], 0.724 (inactive); in experiment [3] it was 0.56 (inactive); in experiment [5], -0.306 (inactive); in [6], 0.786 (inactive); in [7] it was 0.304 (inactive). The z-score in experiment [8] was 0.321 (inactive); in experiment [9] it was 0.509. The composite z-score was 0.125 (inactive) in experiment [4] and -0.17 in experiment [10].
As for `CCOC(=O)[C@H](Cc1ccccc1)NC(=O)CCC1CC(OC(=O)NCCc2ccc(F)cc2)CC2(CCCC(COC(=O)NCC3CCCCC3)O2)O1` (stereo not given in full), the z-score in experiment [1] was 0.211; in [2], -0.362 (inactive); in [3], 0.368 (inactive); in [5], 0.781 (inactive); in [6], 0.869 (inactive); in experiment [7], 0.828 (inactive). Besides, the z-score in [8] is 1.21 (inactive); in experiment [9], 0.772. In addition, the composite z-score is -0.189 (inactive) in experiment [4] and -0.0009 in [10].
For the compound `CC(CCN1CCCCc2nc(C)c(C)cc21)=NO[C@H](C)c1cn([C@H](CO)Cc2ccccc2)nn1`, the z-score in experiment [1] is -0.605; in experiment [2], -0.241 (inactive); in experiment [3], 0.0783 (inactive); in [5], -0.503 (inactive); in experiment [6], -0.134 (inactive); in experiment [7], -0.894 (inactive). Also, the z-score in experiment [8] was -0.488 (inactive); in [9], 0.594. The figures for the composite z-score in experiment [4] and in [10] were 0.301 (inactive) and 0.0595, respectively.
As for `CC(C)CON=C1[C@H]2CCn3c(=O)n(Cc4cc5c(cc4Cl)OCO5)c(=O)n3[C@H]2[C@H](O)[C@@H]2O[C@H]12`, the z-score in experiment [1] was -0.274; in [2], -0.761 (inactive); in [3], -0.302 (inactive); in experiment [5], -1.4 (inactive); in [6], -0.471 (inactive); in experiment [7] it was 0.42 (inactive). Moreover, the results for the z-score in [8] and in [9] were -1.6 (inactive) and -0.241, respectively. Besides, the results for the composite z-score in [4] and in experiment [10] were -2.76 (inactive) and -0.0773, respectively.
With `COc1cccc([C@@H]2Oc3ccc(OC)cc3C(=O)[C@H]2O)c1`, the z-score in experiment [1] is 0.115; in experiment [2], -8.27 (active); in experiment [3] it was 0.0409 (inactive); in [5] it was -0.364 (inactive); in experiment [6], -0.55 (inactive); in [7], -1.47 (inactive). For the same compound, the z-score in [8] was -2.37 (inactive); in [9], 0.329. For the same compound, the composite z-score in [4] is -2.73 (inactive); in [10], -0.0773.
On to `CO[C@H]1COC(=O)CC=C[C@H](C)COC(=O)[C@@H](C)NC(=O)CC=C[C@@H]1C`, for which the z-score in [1] was -0.251; in experiment [2], -0.695 (inactive); in experiment [3] it was 1.31 (inactive); in [5], -0.16 (inactive); in experiment [6] it was -0.652 (inactive); in [7], 0.33 (inactive). The results for the z-score in experiment [8] and in experiment [9] were -1.21 (inactive) and 0.961, respectively. In addition, the composite z-score in experiment [4] is -0.412 (inactive); in experiment [10] it was 0.0297.
`CO[C@H]1COC(=O)[C@@H](C)COC(=O)[C@H](COCc2ccccc2)NC(=O)CC=C[C@H]1C`: the z-score in experiment [1] is -0.238; in [2] it was -1.58 (inactive); in experiment [3], 0.671 (inactive); in experiment [5] it was -0.543 (inactive); in experiment [6], 0.085 (inactive); in [7], 1.05 (inactive). For the same compound, the z-score in experiment [8] was -0.997 (inactive); in [9], 0.267. Further, the composite z-score was 0.604 (inactive) in experiment [4] and 0.227 in experiment [10].
Regarding `CCOC(=O)[C@H](CC(C)C)NC(=O)CCC1CC(OC(=O)NCCc2ccc(F)cc2)CC2(CCCC(COC(=O)NCCOc3ccccc3)O2)O1` (stereo not given in full), the z-score in experiment [1] is -0.972; in [2] it was 0.0544 (inactive); in [3] it was 0.2 (inactive); in experiment [5], -0.883 (inactive); in experiment [6] it was 0.446 (inactive); in experiment [7], -0.183 (inactive). Moreover, the z-score in experiment [8] was 0.168 (inactive); in [9], 0.161. Further, the composite z-score in experiment [4] was 0.95 (inactive); in experiment [10] it was -0.214.
As to `CC(=O)OC[C@H]1OC(ON=CC[C@@H]2C=C[C@H](OC(C)=O)[C@@H](COC(C)=O)O2)[C@H](OC(C)=O)[C@@H](OC(C)=O)[C@@H]1OC(C)=O` (stereo not given in full), the z-score was 0.186 in [1]; 0.352 (inactive) in [2]; -0.919 (inactive) in experiment [3]; -0.0903 (inactive) in [5]; -0.618 (inactive) in experiment [6]; 0.938 (inactive) in experiment [7]. Moreover, the z-score is 0.583 (inactive) in experiment [8] and 0.169 in experiment [9]. Moreover, the figures for the composite z-score in [4] and in [10] were -0.753 (inactive) and 0.0982, respectively.
For the compound `COC(=O)CC=C[C@@H](C)[C@@H](C=NOC[C@H]1O[C@H](c2ccccc2)C=C[C@@H]1Oc1ccc(OC)cc1)NS(=O)(=O)c1ccc(C)cc1`, the z-score was -0.659 in experiment [1]; 0.642 (inactive) in [2]; -0.0907 (inactive) in [3]; -0.0781 (inactive) in [5]; 0.0674 (inactive) in [6]; -1.01 (inactive) in [7]. The z-score in experiment [8] is -0.913 (inactive); in experiment [9], -0.189. In addition, the composite z-score was 0.0727 (inactive) in [4] and -0.167 in experiment [10].
For the compound `CON=C[C@@H](NS(=O)(=O)c1ccc(C)cc1)[C@H](C)C=CCC(=O)OC`, the z-score is 0.27 in experiment [1]; -0.146 (inactive) in [2]; -0.548 (inactive) in experiment [3]; -0.291 (inactive) in [5]; 0.475 (inactive) in experiment [6]; 0.717 (inactive) in [7]. Further, the z-score in experiment [8] was -0.761 (inactive); in [9] it was -0.484. For the same compound, the composite z-score in [4] is 0.244 (inactive); in experiment [10], -0.0773.

For the origin of these results see PubChem BioAssay.
